Source: PubChem BioAssay (National Center for Advancing Translational Sciences (NCATS))
A selection: hits, their analogues and other compounds. The true share with any hit is near 3.1%.
VDR inhibitor – vitamin D3 receptor (human) inhibition; P11473; VDR-SRC2-3 peptide fluorescence polarization, 2 h; Potency, µM, inactives show max response, negative = inhibition, most hits filed as inhibitors; 400,000 tested, 0.93% active; note: potency is the fitted concentration of half-maximal effect; % is set by controls: 0 for no effect and ±100 for the full control effect
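After 23 nl compound addition and a short centrifugation, plates sat for 2 hours at ambient temperature; polarization of fluorescence then indicated loss of VDR binding to peptide SRC2-3.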
PLK1 PBD inh – inhibitors of human PLK1 polo-box domain binding. Plk1 PBD binding of FITC phosphopeptide, fluorescence polarization. AID 720504. Potency, µM, for the others: max response, negative = inhibition, hits mostly inhibitors. P53350. 360,000 tested, 2.8% active; note: potency is the fitted concentration of half-maximal effect; series mostly up to about 57 µM; % is set by controls: 0 for no effect and ±100 for the full control effect; nearly all actives have a fitted effect of over 65% in size
Target sequence (P53350 whole entry, looked up, the tested form may be a part): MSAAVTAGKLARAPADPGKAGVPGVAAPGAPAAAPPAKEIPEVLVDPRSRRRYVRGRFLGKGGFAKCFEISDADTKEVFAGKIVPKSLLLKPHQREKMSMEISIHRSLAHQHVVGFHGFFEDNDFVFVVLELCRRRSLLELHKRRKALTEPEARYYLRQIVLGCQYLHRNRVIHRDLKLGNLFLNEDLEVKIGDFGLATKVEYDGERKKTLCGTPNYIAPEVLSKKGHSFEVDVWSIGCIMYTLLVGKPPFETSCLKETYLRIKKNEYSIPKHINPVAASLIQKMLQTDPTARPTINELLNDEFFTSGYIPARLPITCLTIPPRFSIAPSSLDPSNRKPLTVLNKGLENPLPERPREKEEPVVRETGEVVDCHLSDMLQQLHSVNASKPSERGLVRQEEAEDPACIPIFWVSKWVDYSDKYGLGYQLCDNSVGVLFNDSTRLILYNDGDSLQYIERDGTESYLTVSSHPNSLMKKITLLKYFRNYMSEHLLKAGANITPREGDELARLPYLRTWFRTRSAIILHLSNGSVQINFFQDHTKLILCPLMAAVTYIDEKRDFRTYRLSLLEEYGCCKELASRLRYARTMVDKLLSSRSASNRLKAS
TSG101-PTAP inh – blocks PTAP/TSG101 interaction to inhibit HIV-1 budding; AID 493005; Fluorescence polarization, FITC-PTAP peptide / Tsg101 binding; Q99816; 340,000 tested, under 10 active; Potency, µM (titrated, usually from 115 µM), inactives show top-dose activity change, negative = inhibition, actives largely listed as inhibitors; active = well fitted inhibition curve with a large enough effect in the main read-out, with a control signal flat, not every such curve was filed as active; inconclusive = small, poorly fitted or top-dose-only effect, or effect the other way, or a change in a side signal; inactive = no such curve, though single readings can be large or run the other way; note: potency is the fitted concentration of half-maximal effect; % of control where 0% means no effect
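Fluorescence anisotropy tracks displacement of a FITC-tagged PTAP peptide (50 nM) from the Tsg101 binding domain (10 uM), following a 20 min room-temperature incubation at pH 7.5.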
TSHR antagonist – antagonists of human thyroid stimulating hormone receptor. TSHR-expressing cells, TSH-stimulated cAMP HTRF, 2 h; active compounds read low. activity change, negative = inhibition, % at 11.5 µM. 330,000 tested, 0.2% active;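 active = activity change below a set negative limit, meaning inhibition stronger than a set level, cut at about -70% in these data; inconclusive = activity change between two set negative limits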; note: % is set by controls: 0 for no effect and ±100 for the full control effect
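TSHR-expressing cells, 200/well, pre-treated with compound, then stimulated with EC80 TSH (4nM final) for 2 hours at 37 deg C. cAMP measured by competitive HTRF: anti-cAMP cryptate antibody in lysis buffer plus cAMP-d2, read after 30 minutes at room temperature.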
uPA generation – inhibitors of cell surface uPA generation; Potency, µM (series often up to 38.3 µM), without a hit: at the highest dose activity change, negative = inhibition, most hits filed as inhibitors; 330,000 tested, 0.31% active; AID 540303; cell surface uPA generation assay, qHTS; active = well fitted inhibition curve with a large enough effect; inconclusive = small, poorly fitted or top-dose-only effect; inactive = no such curve, though single readings can be large or run the other way; tested in mouse RAW 264.7 cells; note: potency is the fitted concentration of half-maximal effect; % is set by controls: 0 for no effect and ±100 for the full control effect; nearly all actives have a fitted effect of over 55% in size
TbPYK confirm – confirmation of Trypanosoma brucei pyruvate kinase inhibitors. 890 tested, 67% active. AID 720569. recombinant TbPYK, Kinase-Glo ATP luminescence. shares compounds with PLK1 PBD inh. Potency, µM (highest dose often 76.9 µM), without a hit: top-dose activity change, negative = inhibition, actives largely listed as inhibitors; note: potency is the fitted concentration of half-maximal effect; % is set by controls: 0 for no effect and ±100 for the full control effect; nearly all actives have a fitted effect of over 70% in size
TbPYK orthogonal – TbPYK inhibition, orthogonal confirmation; shares compounds with PLK1 PBD inh; recombinant TbPYK, ADP-Glo luminescence, 60 min; Potency, µM (top dose mostly 76.9 µM), for inactives: at the highest dose activity change, negative = inhibition, actives largely listed as inhibitors; 890 tested, 62% active; AID 720584; note: potency is the fitted concentration of half-maximal effect; % is set by controls: 0 for no effect and ±100 for the full control effect; nearly all actives have a fitted effect of over 75% in size
The depositor's hits bear a star; ? = inconclusive; · = no result shown. Unless noted, calls come from the whole dose curve; as a rule, active = well fitted curve in the direction sought with a large enough effect; inconclusive = small, poorly fitted or top-dose-only effect, or another doubt; inactive = no such curve, though single readings can be large; an effect the other way counts as inactive or inconclusive.

SMILES	VDR inhibitor	PLK1 PBD inh	TSG101-PTAP inh	TSHR antagonist	uPA generation	TbPYK confirm	TbPYK orthogonal
O=C(CSc1nc(=O)n(CCN2CCOCC2)c2c1CCC2)Nc1ccc(OC(F)(F)F)cc1	6%	-6%	2%	-14	-7%	·	·
CCOC(=O)CSc1nnc(Cc2ccc(OC)cc2)n1-c1ccccc1	3%	-2%	-7%	3	2%	3.2µM*	5µM*
CCc1ccc(-n2nc(CO)c(C(=O)NCCCc3ccccc3)n2)cc1	-5%	·	·	·	·	·	·
O=S(=O)(NCCc1c[nH]c2ccccc12)c1ccc(F)cc1	8%	-22%	0%	·	7%	·	·
CCOC(=O)c1ccc(NC(=O)CN2C(=O)CSC2=O)cc1	15%	-2%	0%	0	·	1%	-7%
O=C1S/C(=C\c2ccc(N3CCOCC3)o2)C(=O)N1c1ccccc1	?	65%	?	0	-3%	?	?
O=C(COc1ccccc1F)Nc1nnc(S(=O)(=O)N2CCCCCC2)s1	13%	·	·	·	·	·	·
COc1ccc(C(=O)CSc2ccc(-c3ccco3)nn2)cc1	-21%	-16%	0%	4	-1%	·	·
COc1ccc(C(Nc2ccccn2)c2oc(CO)cc(=O)c2O)cc1 (centres undefined)	?	24µM*	0%	-3	4%	40%	16%
Cc1csc2nc(CN3CCN(CC(=O)N(C)C)CC3)cc(=O)n12	-5%	0%	-2%	9	4%	·	·
O=C(O)C(Cc1ccccc1)N1C(=O)C=CC1=O (centres undefined)	·	6.7µM*	·	·	·	18µM*	32µM*
COc1cc(OC)c(C2CC(=O)N3CN(c4ccc(C)cc4)CSC3=C2C#N)cc1OC (centres undefined)	45µM*	21µM*	-2%	-14	-3%	1.4µM*	1.3µM*
O=C(Nc1ccc2c(c1)ncn2-c1ccccc1)c1ccco1	11%	?	-4%	-10	·	14µM*	4.5µM*
COc1cc(N=c2ssnc2Cl)cc(OC)c1	20µM*	1.7µM*	-1%	-6	-2%	4µM*	5µM*
O=C(c1ccccc1)c1cc2ccc(O)cc2oc1=O	-9%	-8%	-5%	11	·	?	9%
COc1ccc(/C=N/NC(=O)c2c(C)nc3ccc(Br)cn23)cc1OC	7%	-6%	0%	2	-4%	·	·
O=C1CCCCCCC1Sc1ccccc1[N+](=O)[O-] (centres undefined)	-14%	?	-5%	-5	-2%	13µM*	?
O=C(O)C1OC(Oc2cc3oc(-c4ccccc4)cc(=O)c3c(O)c2O)C(O)C(O)C1O (centres undefined)	-9%	3%	-1%	18	?	2.8µM*	2.8µM*
O=C(CSc1cc([N+](=O)[O-])cc(S(=O)(=O)Cc2ccccc2)c1)NC1CC1	-17%	?	-1%	-2	0%	?	25µM*
O=c1nccc(N/N=C/c2ccccc2O)[nH]1	-18%	?	-9%	-7	0%	?	4%
c1coc(C2Nc3ccccc3C3OCCC23)c1 (centres undefined)	-9%	?	-3%	10	-5%	·	·
